This is a sample that favours compounds with a hit; in the whole collection about 7.4% have one here.
Rab9 prom act – activators of Rab9 promoter; Huh7 Rab9 promoter-luciferase reporter, luminescence, 24 h; Potency, µM (series often up to 9.22 µM), for inactives: at the top dose activation, negative = inhibition, hits mostly activators; 2.8% of 320,000 active; AID 485297; note: % of control where 0% means no effect; nearly all actives have a fitted effect of over 60% in size
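Stable Rab9-luc Huh7, 1500 cells/well, 2 h settle; cmpd in DMSO, 24 h, 37 °C/5% CO2; luciferase reagent 10 min RT; luminescence.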
NPC1 prom act – activates the NPC1 promoter; Huh7 NPC1 promoter luciferase reporter, 24 h; Potency, µM (top dose mostly 9.22 µM), inactives show at the highest dose activation, usual class: activators; 2.4% of 320,000 active; AID 485313; note: % of control where 0% means no effect; nearly all actives have a fitted effect of over 60% in size
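Huh7 reporter cells (NPC1 promoter driving luciferase) are dosed with compound for 24 h at 37 °C, 5% CO2; luciferase detection reagent is then added and luminescence measured after 10 min at ambient temperature.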
FLuc counter – inhibits or activates purified firefly luciferase, miR-21 counter-screen; 6.9% of 360,000 active; P08659; Potency, µM (doses to about 57.5 µM), for inactives: at the highest dose activity change, negative = inhibition, hits mostly inhibitors; purified FLuc, Km substrates, luminescence inhibition;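 note: plate controls were vehicle for no effect and reference inhibitor for full effect; nearly all actives have a fitted effect of over 55% in size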
Target sequence (P08659 whole entry, looked up): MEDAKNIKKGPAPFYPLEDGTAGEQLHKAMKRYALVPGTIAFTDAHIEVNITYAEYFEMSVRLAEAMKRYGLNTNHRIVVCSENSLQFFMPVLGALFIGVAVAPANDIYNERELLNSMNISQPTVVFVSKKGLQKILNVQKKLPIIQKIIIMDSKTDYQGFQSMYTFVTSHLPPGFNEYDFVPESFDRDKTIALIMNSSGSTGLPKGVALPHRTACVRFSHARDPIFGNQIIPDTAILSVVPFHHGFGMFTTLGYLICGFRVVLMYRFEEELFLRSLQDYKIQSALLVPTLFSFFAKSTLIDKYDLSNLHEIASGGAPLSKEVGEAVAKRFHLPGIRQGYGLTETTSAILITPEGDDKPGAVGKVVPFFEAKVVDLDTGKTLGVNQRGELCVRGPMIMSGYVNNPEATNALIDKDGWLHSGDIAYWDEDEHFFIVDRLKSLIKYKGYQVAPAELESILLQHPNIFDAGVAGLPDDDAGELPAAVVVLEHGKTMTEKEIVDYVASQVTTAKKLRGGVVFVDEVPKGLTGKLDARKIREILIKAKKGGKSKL
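Purified P. pyralis luciferase (10nM final) with 10uM D-luciferin and 10uM ATP (Km levels) in 50mM Tris acetate pH 7.5, 10mM Mg acetate, 0.01% Tween-20, 0.05% BSA; qHTS 6-point titration, ~60 µM downward; luminescence read.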
ELG1 genotoxic – inducers of genotoxicity in HEK293T ELG1-luciferase cells | HEK293T ELG1-luciferase reporter, luminescence, 16 h | 1.3% of 330,000 active | Potency, µM (titrated, usually from 46 µM), for inactives: top-dose activity change, positive = activation, hits mostly activators; note: % of control where 0% means no effect; nearly all actives have a fitted effect of over 60% in size
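Reporter readout depends on ELG1 protein level, which increases with genetic stress. After 16 hr compound exposure at 37 °C, luciferase activity was quantified using ONE-Glo.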
SMN2 splice enh – increases expression of the SMN2 splice variant; HEK293 SMN2-luciferase splicing reporter, luminescence, 30-36 h; Potency, µM (titrated, usually from 46.1 µM), without a hit: top-dose activity change, positive = activation, usual class: activators; 2.8% of 210,000 active; AID 1458; note: % of control where 0% means no effect; nearly all actives have a fitted effect of over 55% in size
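HEK293 cells carry an SMN2 minigene-luciferase reporter in which exon 7 inclusion puts luciferase in frame. Cells were seeded at 2000 cells/well, attached for 10-12 hours, then exposed to compounds for 30-36 hours at 37C before ONE-Glo luminescence.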
Numbers without * were called inactive; ? = inconclusive; . = not tested or not shown; [ ] = remark or other dose. Calls come from the whole dose curve; as a rule, active = well fitted curve in the direction sought with a large enough effect; inconclusive = small, poorly fitted or top-dose-only effect, or another doubt; inactive = no such curve, though single readings can be large; an effect the other way counts as inactive or inconclusive. Potency is the fitted concentration of half-maximal effect.

SMILES	Rab9 prom act	NPC1 prom act	FLuc counter	ELG1 genotoxic	SMN2 splice enh
CCN(CC)S(=O)(=O)c1ccc(NN=c2c(=O)c3ccccc3c2=O)cc1	-6%	0%	4%	0%	.
O=C(/C=C/c1ccccc1)Nc1cccnc1Oc1ccccc1F	?	?	4.8µM*	9%	.
CCOc1ccc(-c2cc(CCCC(=O)NCCCOC)no2)cc1	8%	-2%	12µM*	0%	17%
Cc1cc(NC(=O)c2cccc(F)c2)no1	26%	26%	?	?	14%
CCN(CC)CCCNC(=O)c1ccc(-c2nc(CN3CCc4ccccc43)c(C)o2)cc1	.	.	0%	.	.
Cc1ccc(S(=O)(=O)N(C)C)cc1NC(=O)COC(=O)/C=C/c1ccc2ccccc2n1	19%	23%	8.5µM*	-3%	.
C[C@@H](N)C1CCC(C(=O)Nc2ccncc2)CC1 (stereo partly drawn)	4%[46.1 µM]	11%[46.1 µM]	.	.	15%
COc1cccc(C(=O)OCC(=O)N2CCc3ccccc32)c1OC	27%	20%	11µM*	?	.
O=C(Nc1nc2ccsc2c(=O)s1)c1ccc(F)cc1Cl	0.56µM*	0.71µM*	0.54µM*	9.2µM*	.
C[C@]12CC[C@@H](O)C[C@@H]1CC[C@@H]1[C@@H]2CC[C@]2(C)C=CC[C@@H]12	.	.	.	.	-18%
COCCCNC(=O)CSc1nc2cc3c(cc2c(=O)n1CCCCCC(=O)NCc1ccc2c(c1)OCO2)OCO3	.	.	-3%	.	.
CN1/C(=C\C=N\O)C(C)(C)c2ccccc21	-1%	8%	0%	2%	-2%
COc1cccc(NC(=O)c2ccccc2-c2nc(-c3cccc(C)c3)no2)c1	26%	?	17µM*	1%	-5%
COc1ccc(C2C(C(=O)Nc3ccc(C)cc3C)=C(C)Nc3nc4ccccc4n32)c(OC)c1 (stereo not drawn)	.	.	3%	.	-21%
C/C(=N\NC(=O)c1c[nH]c2ccccc12)c1ccco1	4µM*	5.6µM*	12µM*	7.9µM*	14µM*
O=c1c2c([N+](=O)[O-])cc([N+](=O)[O-])cc2sn1Cc1ccccc1	5%	-4%	9.5µM*	-1%	.
Cc1ccc2c(Cl)c(C(=O)Nc3ccc4c(c3)OCO4)sc2c1	2µM*	?	-28%	18%	?
COc1cc(CNc2ccc(NC(C)=O)cc2)ccc1OCc1ccccc1C	?	13%	15µM*	?	15%
c1ccc(-c2ccc(-c3ccccn3)nn2)nc1	0.32µM*	0.32µM*	1.3µM*	10%	7.1µM*
Cc1cc(C(=O)CCl)c(C)n1Cc1ccco1	-12%	-7%	?	-17%	11%
Cc1sc2nc3n(c(=O)c2c1C)CCCCC3	1%	-5%	-5%	0%	18%
COc1ccc(-c2noc(Cc3ccccc3OC)n2)cc1	22%	24%	?	?	-12%
Cc1cc(N2CCC(C)CC2)n2nc(C)c(-c3ccccc3)c2n1	-7%	-3%	-10%	-8%	-20%
CN(C)C(=O)[C@H]1C[C@H]1[C@@H](O)[C@H](CO)NC(=O)[C@H](COCc1ccccc1)NC(=O)OC(C)(C)C	3.2µM*	0%	3%	-2%	.
Cc1c(OCC(=O)N2CCN(c3ccccc3)CC2)ccc2c3c(c(=O)oc12)CCCC3	0%	3%	6%	-1%	.
SMILES	Rab9 prom act	NPC1 prom act	FLuc counter	ELG1 genotoxic	SMN2 splice enh
COc1ccc(NC(=O)c2ccccc2NC(=O)c2ccccc2)cc1	8%	16%	?	6%	.
Cc1cc(/C=C(\C#N)C(=O)Nc2ccccc2)c(C)n1-c1cccnc1	2.8µM*	?	1.5µM*	13%	5.6µM*
CCNC(=O)CN(c1ccc(F)cc1)S(=O)(=O)c1ccc2c(c1)OCCO2	0%	-5%	-3%	1%	.
O=C(N/N=C/c1ccc([N+](=O)[O-])o1)c1sc2ccccc2c1Cl	0%	-7%	3%	-9%	.
Cc1cc(/C=C2/NC(=O)NC2=O)c(C)n1-c1ccccn1	23%	17%	21µM*	10%	?
Cc1ccccc1NC(=O)Cc1nc(COC(=O)CC(C)c2ccccc2)cs1 (stereo not drawn)	?	-5%	9%	1%	.
Cc1sc2nc3ccc(N4CCCCC4)nn3c(=O)c2c1C	?	?	8.5µM*	-1%	-17%
CCN[C@@H]1C[C@H](N)[C@H](O[C@H]2OC(CN)=CC[C@H]2N)[C@@H](O)[C@H]1O[C@H]1OC[C@@](C)(O)[C@@H](NC)[C@@H]1O	.	.	.	.	-3%[20.6 µM]
Cc1ccc(C)n1-c1nnc(N2CCCC(C(=O)Nc3ccc(C(C)C)cc3)C2)s1 (stereo not drawn)	.	.	3%	.	-4%
CCOC(=O)Cn1cnc2c(cnn2-c2ccc(C)c(C)c2)c1=O	.	.	21µM*	.	25%
Cc1cc(N2CCN(C)CC2)nc2ccc(NC(=O)Nc3ccccc3Br)cc12	.	.	1.5µM*	.	.
COc1ccc(-c2cc(C(=O)N(C)CC(=O)Nc3cccc(F)c3)c3ccccc3n2)cc1	-4%	-1%	19µM*	-12%	.
Cc1cccc2c1cnn2C(=O)Nc1cc(F)ccc1F	0.28µM*	?	0.67µM*	?	.
O=C(Nc1ccccc1)OC1CC2CC1C1CCCC21 (stereo not drawn)	2.5µM*	?	7.6µM*	?	.
COc1cccc(NC(=S)N2CCC(NC(=O)C3CCCCC3)CC2)c1	6%	-2%	7%	-7%	.
CN(/N=C/C=C/c1ccccc1)c1cc(=O)n(C)c(=O)[nH]1	16%	11%	-19%	-3%	10%
COc1ccc(/C(C)=N/N2CCCCC2)c(O)c1	18%	5%	9.5µM*	7%	.
Cc1ccsc1C(=O)N/N=C/C=C/c1ccccc1[N+](=O)[O-]	?	17%	?	?	-6%
COc1ccc(C(=O)Nc2nc(-c3ccc(Br)cc3)ns2)cc1	.	.	2%	.	.
COc1ccc(Nc2nnc(SCC(=O)c3cc4ccccc4o3)s2)cc1	2%	20%	-17%	2%	.
C/C(=N\NC(=O)c1ccccc1O)c1c(O)cc(C)oc1=O	?	29%	15µM*	19%	?
Cc1cc(C)nc(SCc2cn3c(C)cccc3n2)n1	-2%	1%	-19%	0%	.
CC(C)(C)c1csc(NC(=O)CS(=O)(=O)c2ccccc2)n1	29%	23%	?	?	.
c1ccc(CSc2nnc(-c3c[nH]c4ccccc34)o2)cc1	?	?	8.5µM*	?	?
NS(=O)(=O)c1ccc(N/N=C/c2ccc3c(c2)OCO3)c([N+](=O)[O-])c1	3%	2%	-5%	5%	-2%
COc1ccc(OCC(=O)c2c[nH]c3ccccc23)cc1	?	?	3.8µM*	18%	26%
COc1ccc(NC(=O)CSc2nnc(-c3cccc(O)c3)o2)cc1	-4%	1%	2%	4%	.
c1ccc(-c2csc(N3CCCCCC3)n2)cc1	19%	10%	15µM*	18µM*	?
CN(C)c1ccc(N=Cc2nc(-c3ccccc3)oc2OC(=O)c2cccc(Cl)c2)cc1	4.5µM*	?	?	?	11µM*
